Measurements published in PubChem BioAssay (Tox21).
Several values for one entry are separate records, joined by “and”; a condition that tells them apart may be missing. Equal entries are not always repeated. Inconclusive results are not listed. Entries that show only a call come without a potency. Activity calls are given as the source filed them. The call rests on the fitted dose curve; in most records, active means well fitted inhibition curve with a large enough effect in the signal ratio in the repeat runs (not every such curve was filed as active); inconclusive means weak or mixed curves; inactive means flat fitted curve, though single readings scatter; the % refers to the signal ratio.

target: Progesterone receptor (Homo sapiens) (UniProt P06401); assay: qHTS assay to identify small molecule antagonists of the progesterone receptor (PR) signaling pathway (AID 1346795); details: PR-UAS-bla HEK293T, beta-lactamase FRET ratio, 16 h; series mostly up to 92.4 µM
Excerpt: National Center for Advancing Translational Sciences [NCATS]
NIH Chemical Genomics Center [NCGC]
U.S. Environmental Protection Agency [EPA]
National Institutes of Environmental Health Sciences [NIEHS]
National Toxicology Program [NTP]
U.S. Food and Drug Administration [FDA]
Progesterone receptor (PR), a nuclear hormone receptor, plays an important role in development, metabolic homeostasis and reproduction. […] Endocrine disrupting chemicals (EDCs) and their interactions with steroid hormone receptors like PR causes disruption of normal endocrine function. To identify the compounds that inhibit PR signaling, a PR-UAS-bla GripTite cell line i.e. PR-UAS-bla HEK293T (Invitrogen, Carlsbad, CA, USA) containing a beta-lactamase reporter gene under the control of an Upstream Activator Sequence (UAS) was used to screen Tox21 10K compound library.
Tox21 Assay Protocol Summary:
PR-UAS-bla HEK293T cells were dispensed at 3,000 cells/4 uL of assay medium containing 2% charcoal stripped FBS per well into black wall/clear-bottom 1536-well plates using a Multidrop Combi (ThermoFisher Scientific, Waltham, MA) dispenser. After the assay plates were incubated at a 37C and 5% CO2 for 6 hr, 23 nL of compounds dissolved in DMSO, positive controls or DMSO only was transferred to the assay plate by a Pintool station (Kalypsys, San Diego, CA), followed by addition of 1 uL (1nM as final concentration) of Promegestone (R5020) in assay medium using a BioRAPTR FRD (Flying Reagent Dispenser, Aurora Discovery, San Diego, CA). The plates were incubated at 37C and 5% CO2 for 16 hr. Then 1 uL of LiveBLAzer B/G FRET substrate was added using a FRD. After the plates were incubated at room temperature for 2 hours, fluorescence intensity was measured by an Envision plate reader (PerkinElmer, Shelton, CT).
Potency means the concentration at half of the fitted maximal effect.

Progesterone receptor (Homo sapiens), sequence (P06401 whole entry, looked up): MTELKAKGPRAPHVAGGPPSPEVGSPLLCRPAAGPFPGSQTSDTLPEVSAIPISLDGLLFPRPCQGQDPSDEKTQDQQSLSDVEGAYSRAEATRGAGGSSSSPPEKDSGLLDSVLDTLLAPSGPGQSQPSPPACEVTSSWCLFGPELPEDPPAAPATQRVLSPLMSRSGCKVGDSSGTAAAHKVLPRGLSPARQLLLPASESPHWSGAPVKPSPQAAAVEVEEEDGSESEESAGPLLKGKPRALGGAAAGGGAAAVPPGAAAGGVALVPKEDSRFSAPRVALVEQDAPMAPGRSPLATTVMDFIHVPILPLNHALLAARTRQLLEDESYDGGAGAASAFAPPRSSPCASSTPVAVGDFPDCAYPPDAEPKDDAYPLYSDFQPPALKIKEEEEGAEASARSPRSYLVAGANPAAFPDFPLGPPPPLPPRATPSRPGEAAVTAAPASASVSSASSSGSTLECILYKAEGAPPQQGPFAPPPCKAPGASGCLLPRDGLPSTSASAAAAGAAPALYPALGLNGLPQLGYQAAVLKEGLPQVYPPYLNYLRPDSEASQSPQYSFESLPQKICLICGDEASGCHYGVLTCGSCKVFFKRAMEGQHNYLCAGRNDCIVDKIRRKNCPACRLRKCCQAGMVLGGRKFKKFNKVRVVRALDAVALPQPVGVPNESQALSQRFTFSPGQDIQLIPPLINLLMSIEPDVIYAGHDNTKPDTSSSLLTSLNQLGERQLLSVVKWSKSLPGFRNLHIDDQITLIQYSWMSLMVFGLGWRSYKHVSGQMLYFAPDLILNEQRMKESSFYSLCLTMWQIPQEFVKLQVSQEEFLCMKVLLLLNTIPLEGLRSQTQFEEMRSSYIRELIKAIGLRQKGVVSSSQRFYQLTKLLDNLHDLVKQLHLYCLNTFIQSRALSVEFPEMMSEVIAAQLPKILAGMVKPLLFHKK

SMILES	Potency
CC(C)CCCCCCCOP(=O)(Oc1ccccc1)Oc1ccccc1	24.5 µM (active)
Nc1ccc(Cc2ccc(N)c(Cl)c2)cc1Cl	13.2 µM (active)
Clc1ccc(Oc2ccccc2)cc1	inactive
O=[N+]([O-])c1cc(Cl)ccc1Cl	inactive
c1ccc2c(c1)[nH]c1cnccc12	27.3 µM (active)
c1ccc(OCC2CO2)cc1 (stereo not given)	inactive
CN(C)S(=O)(=O)N(SC(F)(Cl)Cl)c1ccccc1	48.6 µM (active)
c1ccc2c(c1)OCC(C1=NCCN1)O2 (stereo not given)	21.1 µM (active)
Nc1ccc([N+](=O)[O-])cc1Cl	54.5 µM (active)
O=C1c2ccccc2C(=O)C1C(=O)C(c1ccccc1)c1ccc(Cl)cc1 (stereo not given)	19.3 µM (active)
CC(=O)OC1(c2ccccc2)CCN(CCc2ccccc2)CC1	inactive
CN(C)CCc1c[nH]c2ccc(O)cc12	53.2 µM (active)
CCN(CC)C(=S)[S-].CCN(CC)C(=S)[S-].[Zn+2]	1.08 µM (active)
Nc1ccc(Cl)cc1C(=O)c1ccccc1	17.2 µM (active)
CC(=O)[O-].CC(=O)[O-].O.O.[Cd+2]	0.603 µM (active)
Nc1c(Oc2ccccc2)cc(O)c2c1C(=O)c1ccccc1C2=O	inactive
N#Cc1ccccc1Cl	inactive
CC(C)CCCCCOC(=O)c1ccccc1C(=O)OCCCCCC(C)C	inactive
COC[C@H](C)N(C(=O)CCl)c1c(C)csc1C	inactive
Clc1ccc(C(Cl)(Cl)Cl)c(Cl)c1	inactive

SMILES	Potency
CSCCCN=C=S	inactive
Oc1c(Br)c(Br)c(Br)c(Br)c1Br	27.5 µM (active)
CCc1cc(C)cc(CC)c1-c1c(OC(=O)C(C)(C)C)n2n(c1=O)CCOCC2	inactive
CCC(C)c1cc([N+](=O)[O-])cc([N+](=O)[O-])c1OC(=O)C=C(C)C (stereo not given)	12.2 µM (active)
S=C=Nc1cccc2ccccc12	67.9 µM (active)
CCCN(CC)CC1COC2(CCC(C(C)(C)C)CC2)O1 (stereo not given)	inactive
CC(C)C(=O)Cl	inactive
CCCCCCCCCCCCCCCCCCn1cc[n+](C)c1	54.2 µM (active)
ClC1=C(Cl)[C@]2(Cl)[C@@H]3[C@@H](Cl)[C@H](Cl)C[C@@H]3[C@@]1(Cl)C2(Cl)Cl	inactive
O=C(Nc1ccc2[nH]ccc2c1)c1cc2cc(F)ccc2n1Cc1cccc(F)c1	12.2 µM (active)
O=C(O)c1cc[c]([Hg][Cl])cc1	15.4 µM (active)
CC[C@H](C)[C@H]1O[C@]2(C=C[C@@H]1C)C[C@@H]1C[C@@H](C/C=C(\C)[C@@H](O[C@H]3C[C@H](OC)[C@@H](O[C@H]4C[C@H](OC)[C@@H](O)[C@H](C)O4)[C@H](C)O3)[C@@H](C)/C=C/C=C3\CO[C@@H]4[C@H](O)C(C)=C[C@@H](C(=O)O1)[C@]34O)O2	16.1 µM (active)
FC(Cl)(Cl)Cl	inactive
O=CC(Br)(Br)Br	inactive
ClC1=C(Cl)C2(Cl)C3C(Cl)C(Cl)CC3C1(Cl)C2(Cl)Cl (stereo not given)	4.31 µM (active) and 21.7 µM (active)
CCCCCCCCCCCCCCC(Br)C(=O)O (stereo not given)	inactive
COc1cccc(C(=O)CCN[C@@H](C)[C@H](O)c2ccccc2)c1	inactive
CCOC(=O)OC1=C(c2cc(C)ccc2C)C(=O)NC12CCC(OC)CC2 (stereo not given)	inactive
COC(=O)N(C(=O)N1COC2(C(=O)OC)Cc3cc(Cl)ccc3C2=N1)c1ccc(OC(F)(F)F)cc1 (stereo not given)	29.8 µM (active)
COP(=O)(OC)SCn1c(=O)oc2cc(Cl)cnc21	inactive
